Results: PubChem BioAssay (NCI)
The panel holds about 79,000 compounds, 15% with a hit somewhere; the sample as a whole holds those more often. Calls of active or inactive are those of the source. No stated cut-off is given here; in the data, active means growth inhibition above about 70%; inactive means the rest.

What was measured:
[1] = NCI Yeast Anticancer Drug Screen. Data for the rad52 strain (AID 147);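 further: 0% = growth of vehicle-treated control cultures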; conditions: S. cerevisiae rad52 mutant growth inhibition, hits give high values
Method in brief: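 Compounds are applied to a genetically defined yeast strain lacking normal DNA damage repair, and inhibition of growth is expressed relative to cultures given vehicle only.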

[2] = NCI Yeast Anticancer Drug Screen. Data for the wt1 strain (AID 149);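 further: 0% = growth of vehicle-treated wt1 cultures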; conditions: S. cerevisiae wt1 strain (SPY 50644) growth inhibition, hits give high values
Method in brief: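 Growth inhibition read against vehicle controls after compound exposure of the wt1 yeast strain.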

[3] = NCI Yeast Anticancer Drug Screen. Data for the rad50EPP+ strain (AID 151);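 further: 0% = growth of vehicle-treated control cultures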; conditions: S. cerevisiae rad50 mutant strain, hits give high values
Method in brief: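 Compounds were applied to the rad50EPP+ yeast strain, which bears a defined DNA repair alteration, and growth inhibition was determined relative to vehicle-treated cultures.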

[4] = NCI Yeast Anticancer Drug Screen. Data for the mgt1 strain (AID 153); conditions: S. cerevisiae mgt1 mutant growth inhibition, hits give high values
Method in brief: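 Strain: mgt1 yeast, one of a set carrying defined DNA damage repair or cell cycle control alterations. Compound-treated growth compared with vehicle.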

[5] = NCI Yeast Anticancer Drug Screen. Data for the rad50 strain (AID 155);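 further: 0% = growth of vehicle-only cultures of the same strain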; conditions: S. cerevisiae rad50 strain growth inhibition, hits give high values
Method in brief: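 Readout: growth inhibition relative to vehicle-treated cultures. Compound exposure was carried out in a genetically defined yeast strain deficient in DNA damage repair.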

[6] = NCI Yeast Anticancer Drug Screen. Data for the mec2-1 strain (AID 157); conditions: S. cerevisiae mec2-1 strain, hits give high values
Method in brief: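 Strain: mec2-1 (DNA repair/cell cycle alteration). Compound exposure, then growth measured; inhibition expressed relative to vehicle.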

[7] = NCI Yeast Anticancer Drug Screen. Data for the rad14 strain (AID 159);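 further: 0% = growth of vehicle-treated control cultures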; conditions: S. cerevisiae rad14 strain growth inhibition, hits give high values
Method in brief: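 Growth inhibition vs vehicle controls; genetically altered yeast strain (DNA damage repair defect) treated with test compounds.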

[8] = NCI Yeast Anticancer Drug Screen. Data for the CLN2oe strain (AID 163);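 further: 0% = growth of vehicle-only control cultures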; conditions: S. cerevisiae CLN2oe strain, hits give high values
Method in brief: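 Growth of a genetically modified yeast strain is measured after compound exposure and compared with cultures given vehicle alone.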

[9] = NCI Yeast Anticancer Drug Screen. Data for the cln2 rad14 strain (AID 165);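 further: 0% = growth equal to vehicle treated cultures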; conditions: S. cerevisiae cln2 rad14 strain, hits give high values
Method in brief: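 Compounds are applied to the cln2 rad14 yeast strain, and growth is then compared with that of vehicle-treated cultures to give inhibition.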

[10] = NCI Yeast Anticancer Drug Screen. Data for the bub3 strain (AID 167); conditions: S. cerevisiae bub3 mutant strain, hits give high values
Method in brief: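 Readout: yeast growth inhibition, expressed relative to vehicle-only wells. The test organism is a mutant strain from a panel with lesions in DNA repair or checkpoint genes.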

[11] = NCI Yeast Anticancer Drug Screen. Data for the wt2 strain (AID 169);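 further: 0% = growth of vehicle-treated yeast cultures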; conditions: S. cerevisiae wt2 strain growth inhibition, hits give high values
Method in brief: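 This strain belongs to a panel of yeast strains with defined genetic alterations in DNA damage repair or cell cycle control. Compounds are applied, and growth inhibition is measured against vehicle-treated cultures.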

[12] = NCI Yeast Anticancer Drug Screen. Data for the mlh1 strain (AID 171);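 further: 0% = growth of vehicle-treated control cultures of the same strain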; conditions: S. cerevisiae mlh1 strain growth inhibition, hits give high values
Method in brief: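 Growth of the mutant yeast strain after compound exposure, expressed as inhibition relative to vehicle-only controls.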

[13] = NCI Yeast Anticancer Drug Screen. Data for the sgs1 strain (AID 173);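 further: 0% = growth of vehicle-only control cultures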; conditions: S. cerevisiae sgs1 mutant, hits give high values
Method in brief: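 Growth of a yeast strain bearing a defined genetic alteration is measured after compound treatment. Inhibition is expressed relative to vehicle-only controls.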

[14] = NCI Yeast Anticancer Drug Screen. Data for the mlh1 rad18 strain (AID 175); conditions: S. cerevisiae mlh1 rad18 strain growth inhibition, hits give high values
Method in brief: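 Read-out is yeast growth inhibition, calculated against vehicle-only controls. The compound was applied to a strain engineered with DNA damage repair alterations.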

[15] = NCI Yeast Anticancer Drug Screen. Data for the rad18 strain (AID 177); conditions: S. cerevisiae rad18 mutant growth inhibition, hits give high values
Method in brief: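 Growth of the mutant yeast strain after compound exposure, normalised to vehicle-only cultures.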

[16] = NCI Yeast Anticancer Drug Screen. Data for the sgs1 mgt1 strain (AID 161);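 further: 0% = growth of cultures given vehicle only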; conditions: S. cerevisiae sgs1 mgt1 strain, hits give high values
Method in brief: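 Test agents were incubated with a DNA-repair-mutant yeast strain. Growth was then read and compared against vehicle-treated controls.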

[17] = at 5.0 µM (retest, dose inferred, filed as 0.5)
[18] = at 50.0 µM (retest, dose inferred, filed as 5.0)

Measured: growth inhibition

Nc1nc(-c2cccnc2)cc(-c2cc(-c3cccnc3)nc(N)n2)n1
inactive: [1]; at 1.2 µM 0% | [1]; at 3.7 µM 0% | [1]; at 11.0 µM -3% | [1]; at 33.0 µM -2% | [1]; at 100.0 µM -8% | [2]; at 1.2 µM 0% | [2]; at 3.7 µM -1% | [2]; at 11.0 µM -1% | [2]; at 33.0 µM -2% | [2]; at 100.0 µM -2% | [3]; at 1.2 µM -2% | [3]; at 3.7 µM -3% | [3]; at 11.0 µM -3% | [3]; at 33.0 µM 0% | [3]; at 100.0 µM -2% | [4]; at 1.2 µM 2% | [4]; at 3.7 µM 2% | [4]; at 11.0 µM 2% | [4]; at 33.0 µM -1% | [4]; at 100.0 µM 3% | [5]; at 1.2 µM 0% | [5]; at 3.7 µM 5% | [5]; [17] 1% | [5]; at 11.0 µM 2% | [5]; at 33.0 µM 4% | [5]; [18] 5% | [5]; at 50.0 µM 3.7% | [5]; at 100.0 µM 8% | [6]; at 1.2 µM 0% | [6]; at 3.7 µM 2% | [6]; [17] 24% | [6]; at 11.0 µM -1% | [6]; at 33.0 µM 0% | [6]; [18] 33% | [6]; at 50.0 µM 1.1% | [6]; at 100.0 µM -6% | [7]; at 1.2 µM -1% | [7]; at 3.7 µM 2% | [7]; at 11.0 µM -1% | [7]; at 33.0 µM 0% | [7]; at 100.0 µM -1% | [8]; at 1.2 µM -2% | [8]; at 3.7 µM 2% | [8]; at 11.0 µM 2% | [8]; at 33.0 µM 1% | [8]; at 100.0 µM 1% | [9]; [17] 46% | [9]; at 50.0 µM 9.95% | [10]; at 1.2 µM 0% | [10]; at 3.7 µM -6% | [10]; [17] -17% | [10]; at 11.0 µM 0% | [10]; at 33.0 µM -2% | [10]; [18] -5% | [10]; at 50.0 µM 6.3% | [10]; at 100.0 µM -10% | [11]; at 1.2 µM -1% | [11]; at 3.7 µM 0% | [11]; at 11.0 µM 1% | [11]; at 33.0 µM -1% | [11]; at 100.0 µM 0% | [12]; at 1.2 µM -1% | [12]; at 3.7 µM -1% | [12]; at 11.0 µM -13% | [12]; at 33.0 µM -14% | [12]; at 100.0 µM 13% | [13]; at 1.2 µM -2% | [13]; at 3.7 µM -4% | [13]; at 11.0 µM -4% | [13]; at 33.0 µM -6% | [13]; at 100.0 µM -7% | [14]; [17] -15% | [14]; [18] 10% | [14]; at 50.0 µM 28.6% | [15]; at 1.2 µM -2% | [15]; at 3.7 µM -4% | [15]; at 11.0 µM -9% | [15]; at 33.0 µM -18% | [15]; at 100.0 µM -28%
active: [9]; [18] 86%

CCC#CCCCOC(=O)c1cc([N+](=O)[O-])cc([N+](=O)[O-])c1
inactive: [1]; at 1.2 µM -3% | [1]; at 3.7 µM -4% | [1]; at 11.0 µM 2% | [2]; at 1.2 µM -6% | [2]; at 3.7 µM -8% | [2]; at 11.0 µM -10% | [2]; at 33.0 µM 66% | [3]; at 1.2 µM 3% | [3]; at 3.7 µM 21% | [3]; at 11.0 µM 55% | [4]; at 1.2 µM -5% | [4]; at 3.7 µM -8% | [4]; at 11.0 µM -4% | [5]; at 1.2 µM -4% | [5]; at 3.7 µM -6% | [5]; [17] 6% | [5]; at 11.0 µM 0% | [6]; at 1.2 µM -6% | [6]; at 3.7 µM -2% | [6]; [17] 7% | [6]; at 11.0 µM 2% | [16]; [17] 10% | [8]; at 1.2 µM -5% | [8]; at 3.7 µM -11% | [8]; at 11.0 µM -19% | [8]; at 33.0 µM 44% | [9]; [17] -7% | [10]; at 1.2 µM -10% | [10]; at 3.7 µM -7% | [10]; [17] 4% | [10]; at 11.0 µM -6% | [10]; at 33.0 µM 52% | [11]; at 1.2 µM -7% | [11]; at 3.7 µM -10% | [11]; at 11.0 µM 4% | [12]; at 1.2 µM -2% | [12]; at 3.7 µM 0% | [12]; at 11.0 µM 8% | [13]; at 1.2 µM -1% | [13]; at 3.7 µM 3% | [13]; at 11.0 µM 23% | [14]; [17] 13% | [15]; at 1.2 µM -3% | [15]; at 3.7 µM 4% | [15]; at 11.0 µM 20%
active: [1]; at 33.0 µM 81% | [1]; at 100.0 µM 98% | [2]; at 100.0 µM 99% | [3]; at 33.0 µM 92% | [3]; at 100.0 µM 98% | [4]; at 33.0 µM 93% | [4]; at 100.0 µM 99% | [5]; at 33.0 µM 87% | [5]; [18] 97% | [5]; at 50.0 µM 99.2% | [5]; at 100.0 µM 98% | [6]; at 33.0 µM 83% | [6]; [18] 99% | [6]; at 50.0 µM 99.3% | [6]; at 100.0 µM 99% | [16]; [18] 99% | [16]; at 50.0 µM 99.6% | [8]; at 100.0 µM 99% | [9]; [18] 94% | [9]; at 50.0 µM 97.7% | [10]; [18] 97% | [10]; at 50.0 µM 99.5% | [10]; at 100.0 µM 98% | [11]; at 33.0 µM 98% | [11]; at 100.0 µM 99% | [12]; at 33.0 µM 91% | [12]; at 100.0 µM 99% | [13]; at 33.0 µM 98% | [13]; at 100.0 µM 99% | [14]; [18] 99% | [14]; at 50.0 µM 99.2% | [15]; at 33.0 µM 94% | [15]; at 100.0 µM 99%
